The source of these data is PubChem BioAssay (EPA / NIEHS).

“And” between values parts separate entries of the source, which are not always exact repeats. Equal entries are not always repeated. A structure can be active in one record and inactive in another. The source made the active and inactive calls. The calls were made as follows: active = hit-call score of the fitted dose curve at least 0.9, where 1 is the maximum; inactive = score below 0.9.

Read-out in the assay: UDP glucuronosyltransferase (UGT1A6), UGT1A6 (gene 54578)
The assay is described as follows: LTEA_HepaRG_UGT1A6: Life Technologies and Expression Analysis (LTEA) Assay for UDP glucuronosyltransferase (UGT1A6) using HepaRG (AID 2283539). Particulars: mRNA level, 48 h; actives raise or lower the signal. As to the method: LTEA_HepaRG is a cell based, multiplexed-readout assay that uses HepaRG, a human liver cell line, with measurements taken at 48 hours after chemical dosing on a 96-well plate.LTEA_HepaRG_UGT1A6 is one of 102 assay component(s) measured in the LTEA HepaRG cell culture assay. It is a marker of NR mediated metabolism.Data from the assay component LTEA_HepaRG_UGT1A6 was analyzed into 1 endpoint. This assay endpoint, LTEA_HepaRG_UGT1A6, was analyzed with bidirectional fitting relative to DMSO as the negative control and baseline of activity. Using a type of inducible reporter, measures of mRNA induction for gain or loss-of-signal activity can be used to understand regulation of transcription factor activity. To generalize the intended target to other relatable targets, this assay endpoint is annotated to the transferase intended target family, where the subfamily is glucuronosyltransferase.
A total of 1060 chemcials from the ToxCast library were tested in eight-point concentration-response experiments. Cell culture and cytotoxicity assays were conducted at Thermo Fisher Scientific's Custom Services facility (Madison, WI). A single lot of human HepaRG cells (Thermo Fisher Scientific, Frederick, MD) was used for the cell culture experiments. 96-well format collagen type I coated plates of human HepaRG cells were prepared using established methods. Briefly, cryopreserved HepaRG cells were thawed, plated at a density of approximately 100,000 cells/well in HepaRG Thaw, Plate, and General Purpose media (HPRG770, Thermo Fisher Scientific), and incubated for 48 hours. 0.5% DMSO was selected as vehicle control to balance the requisite need of DMSO in HepaRG cultures to maintain differentiation (for example, baseline metabolism, proportions of hepatocytes vs. cholangiocytes), while enabling further hepatic receptor pathway activation (for example, PXR and CAR) in response to chemical exposure. 48 hours after plating, the culture medium was replaced with HepaRG Serum-Free Incudtion Media. Cells were exposed to each test chemical in duplicate and maintained in CO2 incubators for another 48 hours. Chemical plates were thawed to room temperature and 200x concentrations of treatment groups were prepared. 8-point conentration-reponse curves were made with the highest exposure at 100 uM, followed by half-log dilutions, all in 0.5% DMSO. Each test plate contained variouse controls, induction positive controls (1mM phenobarbital), cytotoxicity positive controls ([…] aflatoxin B1), vehicle controls (0.5% DMSO), and total lysis controls (0.5% DMSO). Cell morphology images were taken using an Essen IncuCyte FLR automated microscope, with six 96-well plates imaged in about 24 minutes. Images were captured and exported and JPEG files. Spent culture media was transfered to black-well plates for the LDH assay, and remaining media was sorted at -80 C for later use. Cells were treated with RLT buffer and frozen until shipped for gene expression analysis. Total RNA was isolated from the cell suspension in 75 uL of Buffer RLT (Qiagen, Germantown, MD 20874) by Quintiles/Expression Analysis (Durham, NC) using a custom isolation procedure. Total RNA from each plate well was transferred to a preamplification plate. Fluidigm's 96.96 Dynamic ArrayTM (Fluidigm, Amsterdam, the Netherlands) technology was used for gene expression analyses by quantitative reverse transcription polymerase chain reaction (qRT-PCR, performed by Quintiles/Expression Analysis, Durham, NC)89. Standard TaqManTM Assays (Applied Biosystems/ThermoFisher Scientific, Foster City, CA) were used to assess the expression of 93 genes selected based on their selectivity and sensitivity to important hepatic receptors known to be modulated by environmental chemicals; importance in human hepatocyte functionality; and hepatotoxicity. […]
For the compound `CNC(=O)CSP(=S)(OC)OC`, the compound was classed as inactive.
The term AC50 denotes the concentration giving half of the maximal activity seen. For the compound `CC(C)(C)C(O)C(Oc1ccc(Cl)cc1)n1cncn1` (stereo not given), the result was inactive and the half-maximal activity concentration (AC50) is 0.381 µM (active).
For the compound `Oc1ccc(Cl)cc1Cc1ccccc1`, the compound was called inactive and the AC50 is 81.1 µM (active).
Regarding `CCOCN(C(=O)CCl)c1c(C)cccc1CC`, the compound was classed as inactive.
Still for that read-out and setting: the result for `N#CN` reads “inactive”; that for `ClC1C(Cl)C(Cl)C(Cl)C(Cl)C1Cl` (stereo not given), “inactive”.
Take `CNC(=O)Oc1ccccc1OC(C)C`: the compound was called inactive.
Take `Oc1cc(Cl)ccc1Oc1ccc(Cl)cc1Cl`: the AC50 is 51 µM (active) and the call was inactive.
In the case of `Cc1[nH]c(=O)n(C(C)(C)C)c(=O)c1Cl`, the result was inactive.
As for `CNC(=O)/C=C(\C)OP(=O)(OC)OC`, the outcome was inactive.
Take `CC(C)(C)C(O)/C(=C\c1ccc(Cl)cc1Cl)n1cncn1` (stereo not given): the half-maximal activity concentration (AC50) was 36.4 µM (active).
For the compound `N#Cc1c(Cl)c(Cl)c(Cl)c(C#N)c1Cl`, the call was inactive.
As to `CNC(=O)Oc1cccc(N=CN(C)C)c1`, the outcome was inactive.
With `CCN(CC)C(=O)SCc1ccc(Cl)cc1`, the result was inactive.
Still for that read-out and setting: then `COP(=O)(OC)OC=C(Cl)Cl`, with “inactive”; and `CC1(C)C(C=C(Cl)Cl)C1C(=O)OC(C#N)c1ccc(F)c(Oc2ccccc2)c1` (stereo not given), with “inactive”.
In the case of `COP(=S)(OC)Oc1ccc(SC)c(C)c1`, the call was inactive.
Regarding `O=[N+]([O-])/N=C1\NCCN1Cc1ccc(Cl)nc1`, the compound was classed as inactive.
For `CC1(c2ccc(Oc3ccccc3)cc2)OC(=O)N(Nc2ccccc2)C1=O` (stereo not given), the concentration at half-maximal activity (AC50) was 50.2 µM (active).
For the compound `CCOC1Oc2ccc(OS(C)(=O)=O)cc2C1(C)C` (stereo not given), the AC50 was 85.4 µM (active).
As for `O=S(=O)(O)C(F)(F)C(F)(F)C(F)(F)C(F)(F)C(F)(F)C(F)(F)C(F)(F)C(F)(F)F`, the concentration at half-maximal activity (AC50) is 89.2 µM (active) and 47 µM (active); the compound was classed as inactive.
Take `CC(C)OC(=O)Nc1cccc(Cl)c1`: the result was inactive.
With `O=C(NC(=O)c1c(F)cccc1F)Nc1ccc(OC(F)(F)C(F)OC(F)(F)F)c(Cl)c1` (stereo not given), the outcome was inactive.
With `CCc1ccc(C(=O)NN(C(=O)c2cc(C)cc(C)c2)C(C)(C)C)cc1`, the outcome was inactive.
In the case of `O=C(O)CCCOc1ccc(Cl)cc1Cl`, the call was inactive.
For the compound `O=S1OCC2C(CO1)C1(Cl)C(Cl)=C(Cl)C2(Cl)C1(Cl)Cl` (stereo not given), the compound was called inactive.
With `CC[C@H](C)[C@H]1O[C@]2(C=C[C@@H]1C)C[C@@H]1C[C@@H](C/C=C(\C)[C@@H](O[C@H]3C[C@H](OC)[C@@H](O[C@H]4C[C@H](OC)[C@@H](O)[C@H](C)O4)[C@H](C)O3)[C@@H](C)/C=C/C=C3\CO[C@@H]4[C@H](O)C(C)=C[C@@H](C(=O)O1)[C@]34O)O2` (tested in a mixture with another compound), the AC50 was 18.6 µM (active).
`COP(=S)(OC)Oc1ccc([N+](=O)[O-])cc1`: the result was inactive.
The same measure, in the same setting: the result for `CN1CSC(=S)N(C)C1` reads “inactive”.
On the same count and under the same terms, the result for `Clc1ccccc1-c1nnc(-c2ccccc2Cl)nn1` reads “inactive”; that for `OCCOc1ccccc1`, “inactive”.
As for `O=C(Nc1ccccc1)Nc1cnns1`, the half-maximal activity concentration (AC50) was 77.9 µM (active).
Turning to `CCCN(CCC)c1c([N+](=O)[O-])cc(C(F)(F)F)cc1[N+](=O)[O-]`, the compound was called inactive.
As for `CCC(C)Nc1c([N+](=O)[O-])cc(C(C)(C)C)cc1[N+](=O)[O-]` (stereo not given), the call was inactive.
Regarding `O=C(O)C(F)(F)C(F)(F)C(F)(F)C(F)(F)C(F)(F)C(F)(F)C(F)(F)F`, the call was inactive.
In the case of `O=C(O)COc1ccc(Cl)cc1Cl`, the compound was classed as inactive.
